Experimental data reported in PubChem BioAssay (NCI).
This is part of a sample that, as a whole, favours compounds with a hit. Of some 79,000 tested, about 15% had one in any assay. Active and inactive are the calls of the source. Rule as the data show it: active = growth inhibition above about 70%; inactive = the rest.

Test: NCI Yeast Anticancer Drug Screen. Data for the mlh1 rad18 strain (AID 175)
Conditions: S. cerevisiae mlh1 rad18 strain growth inhibition; at 50.0 µM; hits give high values
In short: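 Yeast w/ defined DNA-repair lesions; compound exposure; growth vs vehicle controls → % inhibition.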

SMILES | growth inhibition
Cc1ccc(O)c(C(c2cc(C)ccc2O)c2ccccc2Cl)c1 | 99% (active)
O=c1ssc(=Nc2ccc(Cl)cc2)n1-c1ccc(Cl)cc1 | 98% (active)
CC(=O)OC1CCC2(C)C(CCC3C4=CCC(C5COC(=O)C5)C4(C)CCC32)C1 (stereo not given) | 78.1% (active)
CCN(CC)CCCC(C)Nc1cc(F)cc2cccnc12 (stereo not given) | 85.9% (active)
CC1CN(CCCN2c3ccccc3Sc3ccc(Cl)cc32)C(C)(C)C1 (stereo not given) | 99.8% (active)
O=S(=O)(O)c1ccc2c(c1)C1C(C3C2C2(Cl)C(Cl)=C(Cl)C3(Cl)C2(Cl)Cl)C2(Cl)C(Cl)=C(Cl)C1(Cl)C2(Cl)Cl (stereo not given) | 84.4% (active)
OC(CN1CCC(c2ccccc2)CC1)c1ccc(Br)cc1 (stereo not given) | 80.5% (active)
CCOC(=O)/C(C#N)=C\c1cccc2ccccc12 | 95.7% (active)
COc1ccc2c(c1)CCC(N1CCCC(O)C1)C2 (stereo not given) | 71.4% (active)
COc1cccc(N2CCN(CC(O)COc3cc4c(c5c3CCCC5)CCCC4)CC2)c1 (stereo not given) | 54% (inactive)
CC(=O)Oc1ccc(Cl)cc1Cc1cc(Cl)ccc1OC(C)=O | 95.2% (active)
CC(O)c1c2c(cc3c1CC1(C3)Cc3cc4c(c(C(C)O)c3C1)CCC4)CCC2 (stereo not given) | 88.3% (active)
O=c1c2ccccc2nc(-c2ccccc2)n1NC(=S)Nc1ccc(Cl)cc1[N+](=O)[O-] | 25.8% (inactive)
O=C(CCCN1CCc2[nH]c3cc(F)ccc3c2C1)c1ccc(F)cc1 | 85.6% (active)
OC(C(=Nc1ccccc1)c1ccccc1)c1ccccc1 (stereo not given) | 99.1% (active)
N#CC1CCCC(Cc2ccccc2)(c2ccccc2)C1=O (stereo not given) | 97.6% (active)
CC(OC(=O)Nc1cccc(Cl)c1)c1ccccc1 (stereo not given) | 99.2% (active)
O=C(O)/C=C/c1c2ccccc2cc2ccccc12 | 97.5% (active)
Cc1c[nH]c2c(O)cc3c(c12)[C@H](CCl)CN3C(=O)c1cc2cc(NC(=O)Nc3ccc4[nH]c(C(=O)N5C[C@@H](CCl)c6c5cc(O)c5[nH]cc(C)c65)cc4c3)ccc2[nH]1 | 3.2% (inactive)
Cc1ccc(S(=O)(=O)OC(C=O)C(O)C(O)COC(c2ccccc2)(c2ccccc2)c2ccccc2)cc1 (stereo not given) | 85.2% (active)

SMILES | growth inhibition
COc1cc2c(cc1C(C)C)CCC1C(C)(C#N)CCCC21C (stereo not given) | 88.8% (active)
Fc1ccc(NC(=S)SCc2ccc(Cl)c(Cl)c2)c(F)c1 | 99% (active)
COC(=O)/C=C(\NC1CC(OC2C[C@](O)(C(C)=O)Cc3c(O)c4c(c(O)c32)C(=O)c2c(OC)cccc2C4=O)OC(C)C1O)C(=O)OC (stereo not given in full) | 98.3% (active)
O=C1CSC(=S)N1c1ccc(F)cc1F | 70.2% (active)
CS(=O)(=O)OCCN(CCOS(C)(=O)=O)c1ccc(C=Nc2ccc3ccccc3c2)c(Cl)c1 | 66% (inactive)
CN(C)C(=O)Nc1ccc(Cc2ccc(NC(=O)N(C)C)cc2)cc1 | -0.15% (inactive)
O=c1c(Cl)c(Cl)c(=O)c2sc3cc(Cl)ccc3[nH]c1=2 | 96.9% (active)
O=S(=O)(O)C(O)c1ccc2ccc3cccc4ccc1c2c34 (stereo not given) | 97% (active)
N#Cc1cc([N+](=O)[O-])ccc1NC(=O)/C(=N/N)C(C(=O)c1ccc(Cl)c(Cl)c1)C1OC(=O)c2ccccc21 (stereo not given) | 92% (active)
O=C(Nc1ccc(Cl)c(Cl)c1Cl)Oc1c(Cl)c(Cl)c(Cl)c(Cl)c1Cl | 99.5% (active)
O=[N+]([O-])c1cc(Cl)cc2c1nc(NCCO)c1ccccc12 | 89.5% (active)
CCNc1nc(C(F)(F)F)nc2nc[nH]c12 | 39.9% (inactive)
CC1CCN(CCOC(=O)C(c2ccccc2)C2C=CCCC2)C1 (stereo not given) | 52.7% (inactive)
CCOC(=O)c1c(N)sc2c1CCCCC2 | 61.1% (inactive)
CC(C(O)Cc1ccccc1)N(C)N=Nc1ccc([N+](=O)[O-])cc1 (stereo not given) | 78.5% (active)
O=[N+]([O-])c1ccc(/C=c2\sc3scc(-c4ccc([N+](=O)[O-])cc4)[n+]3\c2=C/c2ccc([N+](=O)[O-])cc2)cc1 | 94.6% (active)
Oc1cc(C(c2ccccc2)c2ccccc2)c2ccccc2c1O | 97.8% (active)
CC1=CC2OC3CC4OC(=O)/C=C/C=C/C(C(C)O)OCC(=O)C(C)CC(=O)OCC2(CC1)C4(C)C31CO1 (stereo not given) | 91.3% (active)
CC(NNC(=S)N1CCCCCC1)c1cc2ccccc2cn1 (stereo not given) | 90.5% (active)
CC(C)C1=CC23CCC4C(C)(C(=O)O)CCCC4(C)C2CC1C1C(=O)C=CC(=O)C13 (stereo not given) | 55.4% (inactive)
